These results are taken from PubChem BioAssay (Tox21).

Assay [1] can be described thus: qHTS RealTime-Glo MT Cell Viability Assay in HepG2 cells - 40 hour (AID 1224870). Also: nearly all actives have a fitted effect of over 50% in size. The method in brief:
(§1)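 HepG2 cells mixed with RealTime-Glo MT reagents (NanoLuc plus cell-permeant prosubstrate) were seeded at 600 cells/well, incubated 5 h at 37 C/5% CO2, then pinned with compounds in DMSO; nonlytic luminescence tracked viability during 40 h treatment.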
In general terms: Quantitative high-throughput screening tests each substance at several concentrations.

Assay [2] in a line: A CellTox Green Cytotoxicity Assay to monitor cytotoxicity in HEK293 cells - 40 hour (AID 1224871). Also: nearly all actives have a fitted effect of over 45% in size. Also: potency is read from the fitted curve at half-maximal effect. The method in brief: (§2)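 Cells (HEK293, 600/well) and dye reagent are dispensed together. After 5 h at 37 C, 23 nL compound is pinned in. Plates stay at 37 C for 40 h with fluorescence read at 0h, 8h, 16h, 24h, 32h and 40h.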
Assay [3] is described as follows: qHTS RealTime-Glo MT Cell Viability Assay in HEK293 cells - 16 hour (AID 1224872). Also: nearly all actives have a fitted effect of over 50% in size. Also: potency is read from the fitted curve at half-maximal effect. The method, boiled down:
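Luminescence generated by NanoLuc from substrate produced by living HEK293 cells served as the viability signal. Each value reflects the reading at its stated time point during continuous 40 h compound exposure at 37 C.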

Assay [4] in a line: qHTS RealTime-Glo MT Cell Viability Assay in HepG2 cells - 8 hour (AID 1224873). Also: nearly all actives have a fitted effect of over 55% in size. The method in brief: as §1
Assay [5] in a line: qHTS RealTime-Glo MT Cell Viability Assay in HEK293 cells - 40 hour (AID 1224874). Also: nearly all actives have a fitted effect of over 50% in size. Also: potency is read from the fitted curve at half-maximal effect. As to conditions: RealTime-Glo luminescence; max response: stronger effect = lower value. The method, boiled down:
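Real-time viability in HEK293: signal arises when living cells convert a prosubstrate for NanoLuc in the medium, so luminescence tracks viable cell number. Compound (23 nL, DMSO) added 5 h post-seeding; kinetic reads at 0–40 h, 37 C.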

Assay [6] in a line: A CellTox Green Cytotoxicity Assay to monitor cytotoxicity in HEK293 cells - 24 hour (AID 1224875). Also: series mostly up to about 77 µM; nearly all actives have a fitted effect of over 45% in size. The method in brief: as §2
Assay [7] is described as follows: A CellTox Green Cytotoxicity Assay to monitor cytotoxicity in HepG2 cells - 16 hour (AID 1224876). Also: nearly all actives have a fitted effect of over 45% in size. The method in brief:
(§3)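 Cells and non-lytic dye reagent are dispensed together (600 HepG2 cells/well) and incubated 5 h before DMSO compound transfer. Kinetic fluorescence is then recorded in the same wells during 40 h at 37 C.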

Assay [8] can be described thus: qHTS RealTime-Glo MT Cell Viability Assay in HepG2 cells - 32 hour (AID 1224877). Also: nearly all actives have a fitted effect of over 55% in size. The method, boiled down:
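Tox21 10K library screened in qHTS format on HepG2 cells carrying RealTime-Glo reagents. Compounds were added after a 5 h preincubation, and the luminescent signal from continuous culture was measured repeatedly during 40 h treatment.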

A short description of assay [9]: A CellTox Green Cytotoxicity Assay to monitor cytotoxicity in HepG2 cells - 24 hour (AID 1224878). Also: nearly all actives have a fitted effect of over 45% in size. Also: potency is read from the fitted curve at half-maximal effect. The method in brief: as §3
Assay [10] can be described thus: A CellTox Green Cytotoxicity Assay to monitor cytotoxicity in HepG2 cells - 40 hour (AID 1224879). Also: nearly all actives have a fitted effect of over 40% in size. Also: potency is read from the fitted curve at half-maximal effect. The method in brief:
as §3

“And” between values parts separate entries of the source, which are not always exact repeats. Equal values may be shown once. Records with an inconclusive call do not appear. Some structures have more than one record in an assay (separate samples or runs), and their calls can disagree. The source made the active and inactive calls. Calls follow the shape of the dose curve; as a rule, active = well fitted curve in the direction sought with a large enough effect in the repeat runs; inconclusive = weak or mixed curves; inactive = no such curve, though single readings can be large; an effect the other way counts as inactive or inconclusive.
% is scaled to controls: 0 for no effect and ±100 for the full control effect.

As for `O=Nc1ccc(O)cc1`, the Potency result in assay [1], in [2], in [3], in assay [4], in assay [6] and in assay [7] was “inactive” throughout. In addition, the Potency result in assay [8], in assay [9] and in [10] was “inactive” each time. Further, the max response in assay [5] is 2.25% (inactive).
Turning to `CCOC(=O)[C@H](CCc1ccccc1)N[C@@H](C)C(=O)N1Cc2ccccc2C[C@H]1C(=O)O`, the Potency entry in assay [1], in [2], in assay [3], in assay [4], in assay [6] and in [7] was “inactive” throughout. Moreover, the Potency result in [8], in assay [9] and in assay [10] was “inactive” each time. Besides, in [5], the max response is -0.607% (inactive) and -1.19% (inactive).
With `COC(=O)Nc1nc2ccc(Sc3ccccc3)cc2[nH]1`, the Potency entry in [1], in assay [4], in [6], in assay [7] and in assay [8] was “inactive” in each case. Further, the Potency was 21.3 µM (active) in assay [2]; 1.38 µM (active) and 1.9 µM (active) in assay [3]; 616 nM (active) and 848 nM (active) in [5]; “inactive and 10.7 µM (active)” in [9]; 1.55 µM (active) and 848 nM (active) in assay [10].
Turning to `CC1COc2ccccc2N1C(=O)C(Cl)Cl` (stereo not given), the Potency result in [1], in assay [2], in assay [3], in [4], in assay [6] and in assay [7] was “inactive” throughout. Also, the Potency entry in assay [8], in assay [9] and in [10] was “inactive” each time. In addition, in assay [5], the max response is -21% (inactive).
On to `CCOC(=O)/C=C\C(=O)OCC`, for which the Potency entry in assay [1], in [2], in [3], in assay [4], in assay [6] and in assay [7] was “inactive” throughout. Besides, the Potency entry in assay [8], in assay [9] and in assay [10] was “inactive” in each case. Besides, the max response in assay [5] is 0.421% (inactive) and 21.2% (inactive).
Turning to `c1ccc2ccccc2c1`, the Potency entry in [1], in assay [2], in [3], in assay [4], in assay [6] and in [7] was “inactive” in each case. Further, the Potency entry in assay [8], in assay [9] and in assay [10] was “inactive” throughout. Further, the max response in assay [5] is 0.777% (inactive) and 7.95% (inactive).
On to `O=C1N=C(O)CN1/N=C/c1ccc(-c2ccc([N+](=O)[O-])cc2)o1`, for which the Potency result in [1], in [2], in [3], in assay [4], in [6] and in [7] was “inactive” throughout. Moreover, the Potency result in assay [8], in assay [9] and in [10] was “inactive” in each case. Besides, in [5], the max response was -2.04% (inactive).
As to `NC(=O)/N=N/C(N)=O`, the Potency entry in [1], in [2], in [3], in assay [4], in [6] and in assay [7] was “inactive” each time. The Potency entry in [8], in [9] and in assay [10] was “inactive” in each case. Moreover, the max response in [5] was 1.69% (inactive) and 1.16% (inactive).
Turning to `O=[N+]([O-])c1cccc(Cl)c1`, the Potency result in assay [1], in assay [2], in [3], in [4], in assay [6] and in [7] was “inactive” throughout. The Potency entry in assay [8], in assay [9] and in assay [10] was “inactive” in each case. In [5], the max response is 7.7% (inactive).
Take `CCCCC(CC)COC(C)=O` (stereo not given): the Potency entry in [1], in [2], in [3], in [4], in assay [6] and in assay [7] was “inactive” in each case. The Potency result in assay [8], in [9] and in [10] was “inactive” throughout. Further, the max response in [5] was 1.23% (inactive) and 1.38% (inactive).
`c1ccc2[nH]cnc2c1`: the Potency result in [1], in assay [2], in [3], in [4], in assay [6] and in assay [7] was “inactive” throughout. Moreover, the Potency entry in [8], in [9] and in assay [10] was “inactive” each time. Moreover, the max response in assay [5] is -5.47% (inactive) and 1.04% (inactive).
For the compound `OC1CCCC1`, the Potency result in [1], in assay [2], in [3], in [4], in assay [6] and in assay [7] was “inactive” each time. Besides, the Potency result in assay [8], in assay [9] and in [10] was “inactive” each time. Further, the max response in [5] was 8.58% (inactive) and -2.67% (inactive).
For the compound `CCCCCCCCC`, the Potency result in assay [1], in assay [2], in assay [3], in assay [4], in assay [6] and in [7] was “inactive” throughout. Further, the Potency entry in [8], in [9] and in [10] was “inactive” throughout. In addition, the max response in assay [5] is 9.17% (inactive) and -1.35% (inactive).
For `CCc1ccccc1O`, the Potency entry in assay [1], in assay [3], in assay [4], in assay [6], in assay [7] and in [8] was “inactive” each time. Moreover, the Potency result in [9] and in assay [10] was “inactive” each time. Further, the Potency in [2] is 54.7 µM (active) and inactive. Also, in assay [5], the max response is -2.02% (inactive).
For the compound `O=C(Oc1ccccc1)c1ccc(O)cc1`, the Potency entry in [1], in [2], in [3], in [4], in assay [6] and in [7] was “inactive” in each case. For the same compound, the Potency entry in [8], in assay [9] and in [10] was “inactive” each time. Moreover, the max response in assay [5] was -21.6% (inactive) and -15.5% (inactive).
`COCC(C)O` (stereo not given): the Potency result in assay [1], in assay [2], in [3], in assay [4], in assay [6] and in assay [7] was “inactive” each time. For the same compound, the Potency result in [8], in assay [9] and in assay [10] was “inactive” in each case. Moreover, the max response in [5] was -1.03% (inactive) and -1.56% (inactive).
In the case of `NCCNCCNCCNCCN`, the Potency entry in assay [1], in assay [2], in assay [3], in [4], in assay [6] and in assay [7] was “inactive” each time. Besides, the Potency result in assay [8], in [9] and in assay [10] was “inactive” each time. Besides, the max response in assay [5] is 1.39% (inactive) and 5.6% (inactive).
For `CCCCCCC(C)(C)S`, the Potency result in assay [1], in assay [2], in [3], in [4], in assay [6] and in assay [7] was “inactive” each time. Further, the Potency result in assay [8], in assay [9] and in assay [10] was “inactive” each time. For the same compound, the max response in assay [5] was 2.32% (inactive) and -0.908% (inactive).
Take `OC[C@@H](O)[C@@H](O)[C@H](O)[C@@H](O)CO`: the Potency result in assay [1], in assay [2], in [3], in assay [4], in [6] and in assay [7] was “inactive” each time. Also, the Potency entry in [8], in [9] and in assay [10] was “inactive” in each case. Besides, in [5], the max response is -13% (inactive) and 0.936% (inactive).
